Source: PubChem BioAssay (The Scripps Research Institute Molecular Screening Center)
Most compounds without a hit are left out; they make up all but 2.5% or so of the library.
PRMT1 inh: PRMT1 methyltransferase inhibitors, primary screen, biochemical, fluorescence polarization. 370,000 compounds, 1.3% hits. AID 652257, 2013. recombinant PRMT1, activity-based probe fluorescence polarization. inhibition, % at 2.79 µM. Protein arginine N-methyltransferase 1 (Homo sapiens), Q99873;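 active means inhibition above about 21% made by adding two undisclosed values, limit read from the data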
UHRF1 binding: UHRF1 methylated DNA binding inhibitors, primary screen, counter-screen for MBD2 inhibitor project, biochemical, TR-FRET, human UHRF1, single concentration; UHRF1 binding to methylated oligo; inhibition, % at 4.4 µM; 370,000 compounds, 0.75% hits; AID 687016, 2013; in the data active means inhibition above about 21%;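 further: UHRF1 SRA domain binding a hemimethylated CpG hairpin DNA probe; 0% = median of test compound wells and 100% = reference inhibitor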
Target sequence (Q96T88 whole entry, looked up, the tested form may be a part): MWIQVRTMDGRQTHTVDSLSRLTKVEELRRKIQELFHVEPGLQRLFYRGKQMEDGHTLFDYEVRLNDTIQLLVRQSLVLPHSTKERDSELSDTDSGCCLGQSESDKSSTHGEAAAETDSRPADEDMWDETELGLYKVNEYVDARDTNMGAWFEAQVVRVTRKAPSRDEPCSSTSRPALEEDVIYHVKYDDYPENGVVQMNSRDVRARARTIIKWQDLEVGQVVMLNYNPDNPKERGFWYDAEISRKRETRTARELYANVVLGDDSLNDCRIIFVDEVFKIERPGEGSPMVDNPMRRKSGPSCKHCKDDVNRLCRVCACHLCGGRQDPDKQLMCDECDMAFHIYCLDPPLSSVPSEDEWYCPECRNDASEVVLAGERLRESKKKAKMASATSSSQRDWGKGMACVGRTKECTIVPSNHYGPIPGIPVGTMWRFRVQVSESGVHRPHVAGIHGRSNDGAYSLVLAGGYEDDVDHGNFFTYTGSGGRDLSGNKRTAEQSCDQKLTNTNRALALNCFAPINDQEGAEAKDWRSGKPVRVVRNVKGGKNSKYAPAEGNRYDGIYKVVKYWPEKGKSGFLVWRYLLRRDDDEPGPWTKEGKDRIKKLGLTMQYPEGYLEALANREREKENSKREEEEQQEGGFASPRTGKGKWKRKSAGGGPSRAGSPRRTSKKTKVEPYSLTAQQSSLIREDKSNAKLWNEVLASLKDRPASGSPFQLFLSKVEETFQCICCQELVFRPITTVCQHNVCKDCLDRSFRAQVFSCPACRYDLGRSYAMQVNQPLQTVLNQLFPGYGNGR
MBD2 inh: inhibitors of MBD2 binding to methylated DNA, primary screen, biochemical, TR-FRET, DNA-binding domain, human; Methyl-CpG-binding domain protein 2 (Homo sapiens), Q9UBB5; MBD2 binding to methylated oligonucleotide; inhibition, % at 4.4 µM; 370,000 compounds, 0.31% hits; in the data active means inhibition above about 13%
LEDGF integ inh: blockers of LEDGF/p75-dependent integrase strand transfer – biochemical, TR-FRET, high throughput, primary screen; HIV-1 integrase (with human LEDGF/p75); TR-FRET IN-LEDGF/p75 DNA integration, Eu/Cy5; inhibition, % at 3.7 µM; 370,000 compounds, 0.64% hits;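 active means inhibition above the screen-wide mean plus 3 SD, cut at about 13% in these data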;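 further: signal is the Cy5 over europium emission ratio at 671 and 618 nm; 0% = plate median of compound wells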
IN multimer up: HIV-1 IN multimer formation enhancers, counter-screen for LEDGF/p75 integration inhibitor project, biochemical, TR-FRET | TR-FRET HIV-1 integrase multimerization | shares compounds with LEDGF integ inh | AID 1053131, 2014 | 2,000 compounds, 17% hits | activation, % at 7.7 µM; in the data active means activation above about 8.9%
TR-FRET interf: TR-FRET optical interference artefacts, confirmation, artefact control for LEDGF/p75-dependent integration inhibitor project, biochemical, HIV-1 IN multimerization. inhibition, % at 7.7 µM. TR-FRET optical interference counterscreen. AID 1053135, 2014. 2,000 tested, under 10 active. shares compounds with LEDGF integ inh;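 active means inhibition above the mean over all tested compounds plus 3 SD, which no compound reached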;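 further: 0% = integrase with antibodies and DMSO and 100% = antibodies without integrase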
LEDGF integ conf: inhibitors of HIV-1 IN-LEDGF/p75 DNA integration, confirmation, biochemical, TR-FRET. inhibition, % at 3.7 µM. shares compounds with LEDGF integ inh. TR-FRET LEDGF/p75-dependent HIV-1 integration. 2,000 compounds, 36% hits; in the data active means inhibition above about 14%
Numbers without * were called inactive; nt = no result shown.

SMILES	PRMT1 inh	UHRF1 binding	MBD2 inh	LEDGF integ inh	IN multimer up	TR-FRET interf	LEDGF integ conf
CC1(C(=O)NCCC(F)(F)F)Cc2c(-c3cccc(C(N)=O)c3)ccnc2O1 (configuration not stated)	5	1	-2	14*	-2	9	-2
C=C1CC2C(=O)N(Cc3cc(OC)ccc3OC)C(C(=O)OCC)(C(=O)OCC)C1N2C(=O)OC(C)(C)C (configuration not stated)	-1	-2	-4	50*	2	-9	-9
Cc1cccc[n+]1CCCCCCCCCC[n+]1ccccc1C	0	-2	4	21*	0	0	-4
CCOC(=O)c1cc2c(nc1NC(=S)Nc1ccccc1)CC(C)(C)OC2	-1	1	0	18*	2	-8	3
O=C(Cn1cc(COc2ccc(Br)cc2)nn1)c1ccc(O)cc1	2	9	5	-3	nt	nt	nt
CCCCNS(=O)(=O)/C=C/c1cc(C)ccc1CNC(=O)OC(C)(C)C	-4	-3	5	2	nt	nt	nt
COC(=O)Cc1c(C)nc2nc(Cc3ccccc3)[nH]n2c1=O	2	-2	-3	14*	1	-3	3
CC(=O)c1ccc(OCCCC(=O)Nc2cccc(-c3nn[nH]n3)c2)cc1	1	1	-1	1	nt	nt	nt
O=C(O)c1cccc(-n2cccc2/C=C/[N+](=O)[O-])c1	26*	74*	21*	36*	14*	-70	40*
COc1cc(CCCN2CCNC[C@H]2Cc2cccc3ccccc23)cc(OC)c1OC	-1	-2	-1	44*	0	1	-9
COc1ccc2oc3cc(Cl)ccc3c(=O)c2c1	4	2	5	1	nt	nt	nt
O=C(NCC(c1cccs1)N1CCOCC1)c1ccccc1NS(=O)(=O)c1ccc(Cl)c([N+](=O)[O-])c1 (configuration not stated)	-1	-1	-6	35*	0	-1	-1
COc1ccccc1/C=C1\SC(=S)N(NS(=O)(=O)c2ccc(C)cc2)C1=O	3	1	0	0	nt	nt	nt
CSc1nnc(NC(=O)c2ccc3c(c2)OCO3)s1	0	0	2	0	nt	nt	nt
O=c1cc(-c2ccccc2)[nH]n1-c1ccccc1	6	16	7	37*	1	-5	-1
COc1ccc(Nc2nnc(SCC(=O)N(CC(C)C)C3CCS(=O)(=O)C3)s2)cc1 (configuration not stated)	2	0	0	5	nt	nt	nt
COc1ccc(C(C[N+](=O)[O-])c2c(C)[nH]n(-c3ccccc3)c2=O)cc1 (configuration not stated)	15	16	13	25*	5	-19	22*
O=C(Nc1nccs1)[C@@H]1CCCN1S(=O)(=O)c1ccccc1F	3	3	-1	3	nt	nt	nt
O=C(NCCS(=O)(=O)N1CCN(c2ccccc2)CC1)c1cccc(F)c1	-3	-1	-2	6	nt	nt	nt
CSc1nc(NCc2ccco2)c2sc3nc(C(C)C)c4c(c3c2n1)CC(C)(C)OC4	2	2	-1	-2	nt	nt	nt
COc1ccc2c(c1)Cc1sc(NC(C)=O)nc1-2	9	-12	-13	15*	6	-22	27*
COc1ccc(-n2nc3cc(C)c(N)cc3n2)cc1Cl	-3	18	4	15*	0	2	-6
Nc1cc(=O)[nH]c(SCC(=O)Nc2cccc([N+](=O)[O-])c2)n1	4	1	2	56*	1	-7	1
Cc1ccc(C(=O)N/C(=C/c2ccco2)C(=O)N2CCCCCC2)cc1	10	-2	-4	-2	nt	nt	nt
Cc1ccc(S(=O)(=O)/N=C2\C=C(Nc3cccc(C(=O)O)c3)C(=O)c3ccccc32)cc1	2	7	-3	52*	0	0	64*
SMILES	PRMT1 inh	UHRF1 binding	MBD2 inh	LEDGF integ inh	IN multimer up	TR-FRET interf	LEDGF integ conf
CC(=O)N1CCN(c2ccc(NC(=O)c3ccco3)cc2)CC1	8	5	3	-1	nt	nt	nt
CC1C(=O)N(Cc2cn(CCC3OCCO3)nn2)CCS(=O)(=O)N1Cc1ccc(-c2ccc(Cl)c(Cl)c2)cc1 (configuration not stated)	0	-1	2	-3	nt	nt	nt
CC(c1ccco1)N(C(=O)c1ccccc1NS(=O)(=O)c1ccc(Cl)cc1)c1ccccn1 (configuration not stated)	0	8	2	2	nt	nt	nt
COc1ccc([C@H]2C[C@H](O)[C@@H](n3cc(C4CC4)nn3)CN2C(=O)C2CCCCC2)cc1	4	5	1	-3	nt	nt	nt
Nc1n[nH]c(CCCO)n1	0	0	1	25*	-1	3	-4
CC(C)(C)c1cc(=O)n(-c2ccccc2)[nH]1	-1	15	9	22*	-2	7	11
O=C1[C@@H]2Cc3c([nH]c4ccccc34)CN2C(=O)CN1CCCCCO	-1	0	-2	96*	0	-1	-5
COc1ccc(OC)c(/C=N/Nc2nncn2/N=C/c2cc(OC)ccc2OC)c1	-1	4	3	39*	1	-4	2
C(=C\c1ccc2nncn2c1)/c1ccccc1	3	-3	1	14*	-4	15	13
C=CSc1sc(Cl)c(N2CCOCC2)c1[N+](=O)[O-]	2	3	2	-2	nt	nt	nt
CCN(CC)CCN(C(=O)c1ccc(CN2CCCCC2)o1)C(C(=O)NC1CCCCC1)c1ccc(F)cc1 (configuration not stated)	0	3	2	-3	nt	nt	nt
C=CCn1cnc2c(NCc3ccccc3)ncnc21	-2	-1	2	89*	1	-4	0
Cc1ccccc1Cn1cc(CN2[C@@H](CC(C)C)COc3cc(Br)ccc3S2(=O)=O)nn1	-3	-1	-1	3	nt	nt	nt
O=C(NN1CCCCC1)NN1CCCCC1	-1	-1	-4	-1	nt	nt	nt
